Compound activity deposited in PubChem by several laboratories.
CCHFV vOTU inh: CCHFV vOTU protease inhibition; Pep-AMC fluorescence; inhibition, % at 11.5 µM; 0.55% of 370,000 active; AID 651958; in the data active = inhibition above about 30%; also: 0% = vehicle wells with enzyme and 100% = no enzyme wells
BJeLR viability: kills HRASV12-expressing BJeLR cells; 0.17% of 300,000 active; BJeLR (HRASV12) viability, CellTiter-Glo ATP luminescence, 48 h; inhibition, % (concentration not given with the values); in the data active = inhibition above about 50%
Sa ugtP lethal: growth inhibition of S. aureus ugtP deletion strain; growth inhibition, % (no concentration beside the values); 0.54% of 330,000 active; AID 1259309; S. aureus RN4220 ugtP deletion, OD600 growth, 16 h; in the data active = growth inhibition above about 68%;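 also: plate controls were untreated wells for no effect and antibiotic for full effect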
PfHsp40 rescue: rescue of PfHsp40-mediated yeast toxicity | S. cerevisiae expressing PfHsp40, growth rescue, ATP luminescence | growth rescue, % at 12.5 µM | 0.68% of 340,000 active; in the data active = growth rescue above about 28%, passing the limit was not always enough;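 also: yeast W303a lacking pdr1 and pdr3 grown in galactose medium; growth measured after three days at 30 °C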
Sa RN4220 lethal: S. aureus RN4220 growth inhibition; OD600, 16 h; inhibition, % (test concentration not listed); AID 1259311; 0.33% of 330,000 active; in the data active = inhibition above about 85%;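 also: plate controls were untreated cells for no effect and reference antibiotic for full effect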
Starred values were filed as active, the others as inactive. The list is not random: actives were taken first. Their share in the collection is about 1.6%.

Screening COCCCNc1oc(-c2ccccc2F)nc1C#N returned CCHFV vOTU inh -68, BJeLR viability -2, Sa ugtP lethal 1, PfHsp40 rescue 34* and Sa RN4220 lethal 1.
Screening CC1CCC(C(C)C)C(OC(=O)Cn2c(COc3ccccc3)[n+](C)c3ccccc32)C1 (stereo not drawn) returned CCHFV vOTU inh 29, BJeLR viability 29, Sa ugtP lethal 100*, PfHsp40 rescue 1 and Sa RN4220 lethal 101*.
Screening COc1cccc(C=NNC(=O)c2ccc(=O)[nH]n2)c1O returned Sa ugtP lethal 1 and Sa RN4220 lethal -1.
`COC(=O)c1ccc(C=NNC(=O)c2c(C)nc3ccc(Cl)cn23)cc1` gave Sa ugtP lethal 3 and Sa RN4220 lethal 2.
For COc1ccc(N2C(=O)/C(=C/c3ccc(C)o3)C(=O)NC2=S)cc1 the results were CCHFV vOTU inh -10, BJeLR viability 51*, Sa ugtP lethal 4, PfHsp40 rescue 0 and Sa RN4220 lethal 3.
`Cc1ccc(NC(=O)CSc2ccc(-c3ccccn3)nn2)cc1` gave CCHFV vOTU inh -13, BJeLR viability -9, Sa ugtP lethal 7, PfHsp40 rescue 103* and Sa RN4220 lethal 2.
For CCCNC(=O)c1ccc2c(=O)c(O)c(-c3ccc(OC)cc3)[nH]c2c1 the results were BJeLR viability -5, Sa ugtP lethal -16, PfHsp40 rescue 185* and Sa RN4220 lethal -1.
Screening Cn1c(C(C#N)=C2CCCCCN2)nc2ccccc21 returned Sa ugtP lethal -2 and Sa RN4220 lethal 3.
For COc1cc(C(=O)NC(=S)NNC(=O)c2cnccn2)cc(OC)c1OC the results were CCHFV vOTU inh 1, BJeLR viability 6, Sa ugtP lethal -1, PfHsp40 rescue 132* and Sa RN4220 lethal 20.
Screening O=C1C2C(C(=O)N1N=Cc1ccco1)C1C=CC2C12CC2 (stereo not drawn) returned Sa ugtP lethal 6 and Sa RN4220 lethal 1.
`c1ccc(-c2nnc(-c3ccccn3)c(-c3ccccn3)n2)nc1` gave CCHFV vOTU inh -11, BJeLR viability -3, Sa ugtP lethal 2 and Sa RN4220 lethal 1.
Screening CCCSc1ccc(C2C3C(=O)N(C)C(=O)C3[C@]3(C(=O)OC)CCCCN23)cc1OC (stereo partly drawn) returned Sa ugtP lethal 5 and Sa RN4220 lethal 6.
`O=C(Nc1ccc(F)cc1)NC1(C(=O)NCc2ccco2)CCCCC1` gave CCHFV vOTU inh -1, BJeLR viability 5, Sa ugtP lethal -8, PfHsp40 rescue 0 and Sa RN4220 lethal -6.
For COc1cc(Br)c(/C=C/c2ccc3cccc(O)c3n2)cc1OC the results were CCHFV vOTU inh 3, BJeLR viability 16, Sa ugtP lethal 4, PfHsp40 rescue -1 and Sa RN4220 lethal 0.
For Cn1c(N)c(C(=O)COC(=O)c2ccc(Br)o2)c(=O)n(C)c1=O the results were CCHFV vOTU inh -6, BJeLR viability 7, Sa ugtP lethal 0, PfHsp40 rescue 0 and Sa RN4220 lethal 6.
COc1cccc2c1C(=O)c1c(O)c3c(c(O)c1C2=O)CC(O)(C(=O)CO)CC3OC1CC(N(C)C)C(O)C(C)O1 (stereo not drawn) was read as CCHFV vOTU inh 12 and PfHsp40 rescue 100*.
For O=C(OCc1ccccc1)c1cn(-c2ccccc2)nc1-c1ccncc1 the results were CCHFV vOTU inh -3, BJeLR viability 3, Sa ugtP lethal -12, PfHsp40 rescue 104* and Sa RN4220 lethal 6.
`CCOC1OC(C(=O)NC2CC2)=CC(c2ccc3c(c2)OCO3)C1CCCO` (stereo not drawn) gave Sa ugtP lethal 5 and Sa RN4220 lethal 6.
Cc1csc(NC(=O)CSc2nsc(SCC(=O)Nc3nc(C)cs3)c2C#N)n1 was read as CCHFV vOTU inh -15, BJeLR viability -1, Sa ugtP lethal -16, PfHsp40 rescue 1 and Sa RN4220 lethal 28.
For Cc1ccc(Oc2nc3ccccc3n3cccc23)cc1 the results were CCHFV vOTU inh 10, BJeLR viability 0, Sa ugtP lethal 96*, PfHsp40 rescue 0 and Sa RN4220 lethal -10.
For CC(=O)c1c(C)[nH]c(C(=O)OCC(=O)Nc2ccc([N+](=O)[O-])cc2Cl)c1C the results were CCHFV vOTU inh -4, BJeLR viability 6, Sa ugtP lethal 0, PfHsp40 rescue -1 and Sa RN4220 lethal -1.
`COc1ccc(C=CC(=O)c2ccc3ccccc3c2O)cc1CN1CCOCC1` gave Sa ugtP lethal -2 and Sa RN4220 lethal -2.
For Cc1nnc(Sc2cc(NCCO)c([N+](=O)[O-])c3nonc23)s1 the results were CCHFV vOTU inh 29, BJeLR viability 33, Sa ugtP lethal 4, PfHsp40 rescue 0 and Sa RN4220 lethal 3.
Screening O=C(NC(Nc1nc2ccc([N+](=O)[O-])cc2s1)(C(F)(F)F)C(F)(F)F)c1ccccc1Cl returned CCHFV vOTU inh 24, BJeLR viability 60*, Sa ugtP lethal 99*, PfHsp40 rescue 0 and Sa RN4220 lethal 100*.
